Data on 40 compounds can be found in PubChem BioAssay (NCI).

Values joined by “and” are separate entries in the source; they are usually repeats but may differ in a detail not shown here. Identical values can stand only once. This is part of a sample that, as a whole, favours compounds with a hit. Of some 79,000 tested, about 15% had one in any assay. Active and inactive are the calls of the source. No stated cut-off is given here; in the data, active means growth inhibition above about 70%; inactive means the rest.

One experiment in a line: NCI Yeast Anticancer Drug Screen. Data for the bub3 strain (AID 167). Particulars: S. cerevisiae bub3 mutant strain, hits give high values; at 50.0 µM unless noted. The essentials: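 Growth of a checkpoint-deficient yeast mutant is measured after compound exposure. Values represent inhibition relative to vehicle.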
On to `Cc1ccc(N=C2S/C(=C3/CCC=C3N3CCOCC3)N(c3ccc(Cl)cc3)C2=Nc2ccc(C)cc2)cc1`, for which the growth inhibition is -22.4% (inactive).

`CC(=O)OCC1OC(n2c(Br)nc3c(=O)[nH]c(N)nc32)C(OC(C)=O)C1OC(C)=O` (stereo not drawn): the growth inhibition is -10.2% (inactive). Still for that read-out and setting: the same measure for `C1COC2(OC1)OCCCO2`: 8.75% (inactive); for `Cc1nn2c(nnn2CCO)c1-c1ccccc1`: -25.4% (inactive); for `O=C(O)CCC1=Nc2cccc3cccc(c23)NC1=O`: 12.9% (inactive). The same measure, in the same setting: the same measure for `CC(=O)Nc1nc(SCc2ccccc2)c2[nH]cnc2n1`: 31.2% (inactive); for `CCc1ccc(NS(=O)(=O)c2ccccc2[N+](=O)[O-])cc1`: 50.9% (inactive).

Regarding `O=C(O)c1cc([N+](=O)[O-])cc2c(=O)c3cnccc3[nH]c12`, the growth inhibition is -8.5% (inactive). The same measure, in the same setting: the same measure for `CCCCCCOc1ccccc1CO`: -8.15% (inactive); for `Cc1c(=O)n(C)c2ccccc2[n+]1[O-]`: 7.1% (inactive). The same measure, in the same setting: the same measure for `CS(=O)(=O)c1nc2[nH]cnc(=S)c2[nH]1`: 20.9% (inactive). The same measure, in the same setting: the figure for `Clc1nc2n(c1/C=C/c1cccs1)CCS2` is 20.6% (inactive); for `CN(C)/C=N/NC(=O)/C(C#N)=C/N(C)C` it is -45.1% (inactive). For the compound `CN1CNC(=O)NC1`, the growth inhibition was -23.1% (inactive) and -11.1% (inactive). Same read-out and setting: the figure for `O=[N+]([O-])c1ccn(Cc2ccccc2)c1` is -14.2% (inactive). With `CC1=CC(C)C(C(=O)OCC(C)C)C(C(=O)OCC(C)C)C1` (stereo not drawn), the growth inhibition was 23% (inactive).

Turning to `NC(=S)c1cccc(OCCc2ccccc2)c1`, the growth inhibition is 99.2% (active). Take `OC(COc1cccc(C(F)(F)F)c1)CN1CCN(c2cccc(F)c2)CC1` (stereo not drawn): the growth inhibition is 98.7% (active). Still for that read-out and setting: the figure for `COC1OC(CO)C(O)C1OS(C)(=O)=O` (stereo not drawn) is -4.45% (inactive); for `CCc1ccc(NC(=O)c2ccccc2)cc1CC` it is -4.05% (inactive); for `OC1(Cc2ccccc2)CCCCCC1` it is -0.95% (inactive). Same read-out and setting: the same measure for `Cc1ccccc1N=C(N)N`: -0.2% (inactive); for `CCCCCCCCCCCCN1CCCC(O)C1` (stereo not drawn): 70.6% (active).

Another experiment can be described thus: NCI Yeast Anticancer Drug Screen. Data for the mlh1 rad18 strain (AID 175). Particulars: S. cerevisiae mlh1 rad18 strain growth inhibition, hits give high values; at 50.0 µM unless noted. An outline of the steps: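 Growth inhibition of the yeast strain was measured after compound exposure and expressed relative to vehicle-treated controls. The strain carries defined defects in DNA damage repair.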
On to `Cc1ccc2c(c1)C(C)(C)C(C)(C)C2(C)C`, for which the growth inhibition was -0.1% (inactive).

`CCOc1ccccc1Nc1ccc(N)cc1S(=O)(=O)O`: the growth inhibition is -8.05% (inactive). Consider `CC(C)COC(=O)C(CC(C)C)NC(=O)C(C)O` (stereo not drawn), for which the growth inhibition is 6.6% (inactive). For the compound `CC(C)CC1N=C(NN=C(CCl)CCl)OP1(=O)NCCCCCCNP1(=O)OC(NN=C(CCl)CCl)=NC1CC(C)C` (stereo not drawn), the growth inhibition was 37.6% (inactive). On the same count and under the same terms, the figure for `CCOC(=O)Cc1ccc2ccccc2c1` is 7.5% (inactive); for `Cc1cc2c(cc1Cl)SC(NNC1=NCCN1)=NS2(=O)=O` it is 9.95% (inactive); for `CC1=C(C(=O)Nc2ccccc2)C(c2ccc3c(c2)OCO3)C(C(=O)Nc2ccccc2)=C(C)N1` it is 27.1% (inactive). The same measure, in the same setting: the figure for `O=C(CC(=O)c1cc(Cl)ccc1O)c1ccc2ccccc2n1` is 22.4% (inactive); for `COc1cc(/C=C/C(=O)c2c(=O)o[nH][n+]2-c2ccccc2)ccc1[O-]` it is -18.1% (inactive); for `O=C(/C=C/c1ccccc1)c1ccccc1` it is 14.3% (inactive) and -22.3% (inactive). Still for that read-out and setting: the figure for `O=C(O)c1ccccc1Br` is -3.35% (inactive). On to `Clc1nc(NCCc2ccccc2)c2ncn(-c3ccccc3)c2n1`, for which the growth inhibition is 42.8% (inactive). On the same count and under the same terms, the same measure for `Cc1ccc(C(=O)O)cc1`: -2.2% (inactive).

In the case of `CC(=O)Nc1ccc(NC(=O)NCCCCCCNC(=O)Nc2ccc(NC(C)=O)cc2)cc1`, the growth inhibition was 5.5% (inactive).

Regarding `Cc1nc2ccccc2c2ccc([N+](=O)[O-])cc12`, the growth inhibition was 12.3% (inactive).

As to `C[N+]1(C)CCc2cc(O)c(O)cc2C1Cc1ccc(O)c(O)c1` (stereo not drawn), the growth inhibition was 10.1% (inactive). With `O=c1[nH]c(=O)c2nc3c(=O)[nH]c(=O)[nH]c3nc2[nH]1`, the growth inhibition is -27.1% (inactive).

As to `Cc1ccc(N=C2S/C(=C3/CCC=C3N3CCOCC3)N(c3ccc(Cl)cc3)C2=Nc2ccc(C)cc2)cc1`, the growth inhibition is -28% (inactive). Consider `CC(=O)OCC1OC(n2c(Br)nc3c(=O)[nH]c(N)nc32)C(OC(C)=O)C1OC(C)=O` (stereo not drawn), for which the growth inhibition is 5.6% (inactive). Same read-out and setting: the figure for `C1COC2(OC1)OCCCO2` is 3.05% (inactive); for `Cc1nn2c(nnn2CCO)c1-c1ccccc1` it is 15.8% (inactive); for `O=C(O)CCC1=Nc2cccc3cccc(c23)NC1=O` it is 13.9% (inactive). Same read-out and setting: the same measure for `CC(=O)Nc1nc(SCc2ccccc2)c2[nH]cnc2n1`: 7.3% (inactive); for `CCc1ccc(NS(=O)(=O)c2ccccc2[N+](=O)[O-])cc1`: 65.5% (inactive). Regarding `O=C(O)c1cc([N+](=O)[O-])cc2c(=O)c3cnccc3[nH]c12`, the growth inhibition was -9.7% (inactive). The same measure, in the same setting: the same measure for `CCCCCCOc1ccccc1CO`: 10.8% (inactive); for `Cc1c(=O)n(C)c2ccccc2[n+]1[O-]`: 7.65% (inactive). On the same count and under the same terms, the figure for `CS(=O)(=O)c1nc2[nH]cnc(=S)c2[nH]1` is -7.1% (inactive); for `Clc1nc2n(c1/C=C/c1cccs1)CCS2` it is 59.5% (inactive).

Turning to `CN(C)/C=N/NC(=O)/C(C#N)=C/N(C)C`, the growth inhibition was -42.9% (inactive).

Take `CN1CNC(=O)NC1`: the growth inhibition is -16.1% (inactive) and 23.9% (inactive). On the same count and under the same terms, the same measure for `O=[N+]([O-])c1ccn(Cc2ccccc2)c1`: 9.5% (inactive); for `CC1=CC(C)C(C(=O)OCC(C)C)C(C(=O)OCC(C)C)C1` (stereo not drawn): -22.4% (inactive); for `NC(=S)c1cccc(OCCc2ccccc2)c1`: 98.7% (active).

On to `OC(COc1cccc(C(F)(F)F)c1)CN1CCN(c2cccc(F)c2)CC1` (stereo not drawn), for which the growth inhibition was 99% (active). Consider `COC1OC(CO)C(O)C1OS(C)(=O)=O` (stereo not drawn), for which the growth inhibition is -8.3% (inactive). The same measure, in the same setting: the same measure for `CCc1ccc(NC(=O)c2ccccc2)cc1CC`: -19.1% (inactive); for `OC1(Cc2ccccc2)CCCCCC1`: 1.95% (inactive); for `Cc1ccccc1N=C(N)N`: -1.95% (inactive). Still for that read-out and setting: the same measure for `CCCCCCCCCCCCN1CCCC(O)C1` (stereo not drawn): 78.1% (active).
